Inconclusive results are not listed. Activity calls are given as the source filed them. Rule for the calls: active = hit-call score of the fitted dose curve at least 0.9, where 1 is the maximum; inconclusive = response in the unintended direction; inactive = score below 0.9.
read-out: Glyceraldehyde-3-phosphate dehydrogenase (Homo sapiens) (UniProt P04406); test: CLD_GAPDH_24hr: CellzDirect (CLD) Gene Expression Assay for Baseline Control (Glyceraldehyde 3-phosphate dehydrogenase) at 24 hours (AID 2283692)
Description: CLD_24hr is a cell-based, multiplexed-readout assay that uses hepatocyte, a human liver primary cell, with measurements taken at 24 hours after chemical dosing in a 96-well plate.CLD_GAPDH_24hr is one of 16 assay component(s) measured or calculated from the CLD_24hr assay. It is designed to make measurements of mRNA induction, a form of inducible reporter, as detected with chemiluminescence signals by Quantitative Nuclease Protection Assay (qNPA) technology.Data from the assay component CLD_GAPDH_24hr was analyzed at the endpoint, CLD_GAPDH_24hr, in the positive analysis fitting direction relative to DMSO as the negative control and baseline of activity. Using a type of inducible reporter, gain-of-signal activity can be used to understand changes in the reporter gene as they relate to the gene GAPDH. Furthermore, this assay endpoint can be referred to as a secondary readout, because this assay has produced multiple assay endpoints where this one serves a background control function. To generalize the intended target to other relatable targets, this assay endpoint is annotated to the background measurement intended target family, where subfamily is baseline control.
Human hepatocyte cultures were treated daily for two consecutive days with fresh dosing solutions containing appropriate concentrations of the 320 ToxCast chemicals (chemical identities were blinded to CellzDirect and other ToxCast collaborators), vehicle control (0.2% DMSO), and positive control inducers as summarized in Table 1. Due to the large number of treatment groups and chemicals examined, the ToxCast chemicals were divided into two groups (spanning two independent cultures of hepatocytes from separate donor preparations (Hu778: ToxCast plates 1 and 2; Hu776: ToxCast plates 3 and 4). Each preparation of human hepatocyte cultures was treated with respective vehicle control, medium only control, set of six positive controls/reference chemicals for the five hepatic receptor pathways, and a subset of eight of the ToxCast chemicals (indoxacarb, pyrithiobac-sodium, norflurazon, cyhalofop-butyl, methomyl, thiram, acetochlor, and propiconazole). These replicate data, coupled with internal replicates designed within the blinded ToxCast chemical library, provided additional data to evaluate interindividual differences between hepatocyte preparations and their potential impact on chemical profiles.Cell morphology and integrity were evaluated using phase-contrast microscopy as an indicator of hepatocyte cell health (Tyson & Green, 1987). Cultures for each treatment group (i.e., media, vehicle [0.2% DMSO], positive control inducers [multiple concentrations], and the ToxCast chemicals [multiple concentrations]) were observed and cell morphology was assessed relative to vehicle control cultures at each harvest time point (0, 6, 24, or 48 h). […] Images were evaluated at the conclusion of the study to assess changes in cell integrity and account for the effects of chemical exposure on uncharacteristic changes in concentration-dependent gene expression profiles. The results from these determinations of apparent cytotoxicity were annotated (yes/no) alongside the corresponding qNPA data for reference.At the conclusion of each treatment period, hepatocyte cultures (96-well) were washed with 1 volume of HBSS, lysed by addition of 25 ul ArrayPlate lysis buffer (HTG, Tucson, AZ), and 70 ul/well of Denaturation Oil, denatured by incubation at 95C for 10 min, and frozen at approximately -70C until analysis by nuclease protection assay (qNPA) (Roberts et al., 2007). For qNPA analysis, cell lysates were thawed at 50C for approximately 30 min, qNPA probes were added, and samples were incubated at 95C for 10 min to begin the detection process by denaturing the target RNA, dissociating the duplexes and secondary structure hybridization. At the conclusion of the hybridization period, S1 nuclease reagent was added to each sample to digest all nonprotected nucleotides at 50C for 60-90 min. […]

Chain of Glyceraldehyde-3-phosphate dehydrogenase (Homo sapiens) (P04406 whole entry, looked up): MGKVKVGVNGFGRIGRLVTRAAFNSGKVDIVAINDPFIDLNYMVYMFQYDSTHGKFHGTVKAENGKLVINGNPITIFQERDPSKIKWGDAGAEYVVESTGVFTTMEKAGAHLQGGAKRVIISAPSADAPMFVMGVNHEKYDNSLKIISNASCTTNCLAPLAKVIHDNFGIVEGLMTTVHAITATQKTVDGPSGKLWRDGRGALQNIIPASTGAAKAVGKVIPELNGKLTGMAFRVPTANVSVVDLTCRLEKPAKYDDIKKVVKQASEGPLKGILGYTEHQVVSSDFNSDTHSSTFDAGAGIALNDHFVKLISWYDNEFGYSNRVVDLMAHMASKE

With `COc1cc(OC)nc(Sc2cccc(Cl)c2C(=O)O)n1` as the compound, how does the outcome read?
The outcome was “inactive”.

For `CC(Oc1cccc(Cl)c1)C(=O)O` (centres undefined), which outcome is on record?
The outcome was “inactive”.

How did the outcome turn out when `CC[C@H](C)[C@H]1O[C@]2(C=C[C@@H]1C)C[C@@H]1C[C@@H](C/C=C(\C)[C@@H](O[C@H]3C[C@H](OC)[C@@H](O[C@H]4C[C@H](OC)[C@@H](NC)[C@H](C)O4)[C@H](C)O3)[C@@H](C)/C=C/C=C3\CO[C@@H]4[C@H](O)C(C)=C[C@@H](C(=O)O1)[C@]34O)O2` was run?
Its outcome is “inactive”.

Which outcome does the source give for `CCc1cccc(CC)c1N(COC)C(=O)CCl` here?
Its outcome is “inactive”.

For `CCCCOC(=O)c1ccccc1C(=O)O`, which outcome is on record?
The outcome was “inactive”.

How did the outcome turn out when `C#CCC1=C(C)C(OC(=O)C2C(C=C(C)C)C2(C)C)CC1=O` (centres undefined) was run?
Its outcome is “inactive”.

Which outcome does the source give for `CCc1cnc(C2=NC(C)(C(C)C)C(=O)N2)c(C(=O)O)c1` (centres undefined) here?
Its outcome is “inactive”.

For `COP(=O)(NC(C)=O)SC` (centres undefined), which outcome is on record?
Its outcome is “inactive”.

How did the outcome turn out when `CN(C)[C@@H]1C(=O)C(C(N)=O)=C(O)[C@@]2(O)C(=O)C3=C(O)c4c(O)cccc4[C@@](C)(O)[C@H]3[C@H](O)[C@@H]12` was run?
Its outcome is “inactive”.

Which outcome does the source give for `Nc1nc(N)nc(NC2CC2)n1` here?
The outcome was “inactive”.

With `CN(C)NC(=O)CCC(=O)O` as the compound, how does the outcome read?
The outcome was “inactive”.

How did the outcome turn out when `CC(C)N(C(=O)SCC(Cl)=C(Cl)Cl)C(C)C` was run?
Its outcome is “inactive”.

How did the outcome turn out when `CCOP(=O)(NC(C)C)Oc1ccc(SC)c(C)c1` (centres undefined) was run?
The outcome was “inactive”.

How did the outcome turn out when `O=c1ccc(=O)[nH][nH]1` was run?
The outcome was “inactive”.

`CC(C)=CC1C(C(=O)OCN2C(=O)C3=C(CCCC3)C2=O)C1(C)C` (centres undefined) was tested. Which outcome did it give?
Its outcome is “inactive”.

How did the outcome turn out when `CNC(=O)ON=C(SC)C(=O)N(C)C` was run?
The outcome was “inactive”.

`CCC(=NOC/C=C/Cl)C1=C(O)CC(C2CCOCC2)CC1=O` (centres undefined) was tested. Which outcome did it give?
The outcome was “inactive”.

How did the outcome turn out when `CCCOc1nn(C(=O)NS(=O)(=O)c2ccccc2C(=O)OC)c(=O)n1C` was run?
Its outcome is “inactive”.

With `CC1=NNC(=O)N(/N=C/c2cccnc2)C1` as the compound, how does the outcome read?
The outcome was “inactive”.

`CCOP(=S)(OCC)OC(Cl)C(Cl)(Cl)Cl` (centres undefined) was tested. Which outcome did it give?
Its outcome is “inactive”.

For `CNC(=O)ON=C(C)SC`, which outcome is on record?
Its outcome is “inactive”.

How did the outcome turn out when `CCCOCC(=Nc1ccc(Cl)cc1C(F)(F)F)n1ccnc1` was run?
Its outcome is “inactive”.

`O=C(O)c1cc(Oc2ccc(C(F)(F)F)cc2Cl)ccc1[N+](=O)[O-]` was tested. Which outcome did it give?
The outcome was “inactive”.

Which outcome does the source give for `CCCCOC(=O)[C@@H](C)Oc1ccc(Oc2ccc(C#N)cc2F)cc1` here?
The outcome was “inactive”.

Which outcome does the source give for `N#CSCSC#N` here?
The outcome was “inactive”.

`CCOP(=O)(OCC)Oc1cc(C)nc(C(C)C)n1` was tested. Which outcome did it give?
The outcome was “inactive”.

Which outcome does the source give for `CSc1nnc(C(C)(C)C)c(=O)n1N` here?
The outcome was “inactive”.

For `S=C1NCCN1`, which outcome is on record?
Its outcome is “inactive”.

With `COc1ccc(C(=CC(=O)N2CCOCC2)c2ccc(Cl)cc2)cc1OC` as the compound, how does the outcome read?
The outcome was “inactive”.

Reference: PubChem BioAssay (EPA / NIEHS)
